Consider seven molecules from PubChem BioAssay (Tox21).

Assay [1] can be described thus: qHTS assay for small molecule agonists of the p53 signaling pathway (AID 651631; calls by dose curve; also: nearly all actives have a fitted effect of over 15% in size). An outline of the steps: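 Read-out is beta-lactamase FRET fluorescence measured 2 h after substrate addition at room temperature, in HCT-116 cells with a p53 response element-driven reporter exposed to compounds for 16 h at 37 °C.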
Assay [2] is described as follows: qHTS assay for small molecules that induce genotoxicity in human embryonic kidney cells expressing luciferase-tagged ATAD5 (AID 651632). Also: nearly all actives have a fitted effect of over 15% in size. Also: potency is read from the fitted curve at half-maximal effect. The method in brief:
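Luminescence read-out: after 16 hr compound exposure at 37C, ATAD5-luciferase HEK293T cells received Amplite, 30 min RT, then CCD imaging. A rise in signal marks genotoxic stress.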

A short description of assay [3]: qHTS assay for small molecule agonists of the p53 signaling pathway - cell viability (AID 651633; calls by dose curve;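 also: p53RE-bla HCT reporter cells with a stable beta-lactamase p53 reporter; series mostly up to about 83 µM; nearly all actives have a fitted effect of over 30% in size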). The method in brief:
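p53RE-bla cells, seeded at 4,000 per well and rested 5 h at 37 C/5% CO2, received compounds in DMSO for 16 h at 37 C. CellTiter-Glo was then added, and luminescence was read after 30 min at room temperature to gauge cytotoxicity.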

The nature of assay [4]: qHTS assay for small molecules that induce genotoxicity in human embryonic kidney cells expressing luciferase-tagged ATAD5 - cell viability (AID 651634; calls by dose curve; also: nearly all actives have a fitted effect of over 25% in size). The method in brief: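 HEK293T ATAD5-luc cells, 2,000/well; compound 15.5 hr, 37C/5% CO2; CellTiter-Fluor 30 min, 37C; fluorescence read.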
Assay [5] in a line: qHTS assay for small molecule disruptors of the mitochondrial membrane potential - cell viability (AID 720634; calls by dose curve;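 also: human HepG2 liver cancer cells; series mostly up to about 83 µM; nearly all actives have a fitted effect of over 20% in size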). The method in brief: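 Luminescence from CellTiter-Glo (ATP content) gave viability in HepG2 cells, read in the same wells as the MMP dye assay after 1 hr compound exposure at 37 C.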
A short description of assay [6]: qHTS assay for small molecule disruptors of the mitochondrial membrane potential (AID 720635). Also: potency is read from the fitted curve at half-maximal effect. An outline of the steps:
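HepG2 cells (2,000/well) attached overnight at 37C, then took compound for 1 hr at 37C, 5% CO2. Mito-MPS dye was added for 30 min; fluorescence was read at 490/535 nm (monomers) and 540/590 nm (aggregates).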

A short description of assay [7]: qHTS assay to test for compound auto fluorescence at 590 nm (red) in HepG2 cells (AID 720674). The method in brief: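 Rose Bengal sodium served as the red fluorophore standard. HepG2 monolayers (overnight attachment, MEM with 10% FBS) were exposed to test compounds for 1 hr at 37 C and read at Ex 540/Em 590 nm.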
Assay [8] can be described thus: qHTS assay to test for compound auto fluorescence at 535 nm (green) in HepG2 cells (AID 720675).
Assay [9] is described as follows: qHTS assay to test for compound auto fluorescence at 460 nm (blue) in HEK293 cells (AID 720678). An outline of the steps: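 Blue read-out at excitation 405 nm and emission 460 nm follows overnight compound exposure of HEK293 cells at 37C in 5% CO2. Activity is given as auto fluorescence equivalency to triamterene.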
Assay [10] can be described thus: qHTS assay to test for compound auto fluorescence at 590 nm (red) in HEK293 cells (AID 720679). An outline of the steps:
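Red channel, Ex/Em 540/590nm; signal expressed as equivalency to Rose Bengal sodium. HEK293, 2,000 cells/well, 10% dialyzed FBS; 23 nL compound pinned after 4-5 hr attachment; overnight 37C/5% CO2 before reading.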

The nature of assay [11]: qHTS assay to test for compound auto fluorescence at 535 nm (green) in HEK293 cells (AID 720680).
A short description of assay [12]: qHTS assay to test for compound auto fluorescence at 460 nm (blue) in HEK293 cell free culture (AID 720681). The method in brief: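 Test compounds were pinned into cell-free culture medium (DMEM with 10% FBS) and fluorescence was read directly at Ex/Em 405/460 nm. Signals were expressed as fluorescence equivalents of triamterene, with DMSO vehicle as control.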

The nature of assay [13]: qHTS assay to test for compound auto fluorescence at 535 nm (green) in HEK293 cell free culture (AID 720682). The method in brief:
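Fluorescein serves as the green reference fluorophore; each compound's intrinsic emission at 535 nm (excitation 485 nm) is reported as an equivalent amount of that dye, measured in serum-containing DMEM without cells.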

A short description of assay [14]: qHTS assay to test for compound auto fluorescence at 590 nm (red) in HEK293 cell free culture (AID 720683). An outline of the steps: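 Tox21 10K library compounds were pinned into cell-free DMEM with 10% FBS and fluorescence was read at excitation 540 nm. Activity is expressed as Rose Bengal sodium equivalency.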
Assay [15] in a line: qHTS assay to test for compound auto fluorescence at 590 nm (red) in HepG2 cell free culture (AID 720684). The method in brief: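 Ex 540 / Em 590 nm read of compound in cell-free MEM (10% FBS). Rose Bengal sodium reference.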
Assay [16] is described as follows: qHTS assay to test for compound auto fluorescence at 460 nm (blue) in HepG2 cell free culture (AID 720685). The method in brief: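 Cell-free plates of MEM plus 10% FBS received 23 nL compound or DMSO vehicle; blue-channel (405/460 nm) intensity scored against triamterene as reference fluorophore.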
The nature of assay [17]: qHTS assay to test for compound auto fluorescence at 535 nm (green) in HepG2 cell free culture (AID 720686).
A short description of assay [18]: qHTS assay to test for compound auto fluorescence at 460 nm (blue) in HepG2 cells (AID 720687). The method in brief:
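Cells (2,000/well in MEM with 10% FBS) attached overnight at 37 C, then were exposed to compound or DMSO for 1 hr at 37 C, 5% CO2. Fluorescence read at Ex/Em 405/460 nm, expressed as triamterene-equivalent signal.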

Assay [19] has as its target Glucocorticoid receptor (Homo sapiens) (UniProt P04150). As to the kind of experiment: qHTS assay to identify small molecule agonists of the glucocorticoid receptor (GR) signaling pathway (AID 720691; active = well fitted activation curve with a large enough effect in the signal ratio in the repeat runs, not every such curve was filed as active; the % refers to the signal ratio). An outline of the steps: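 HeLa GR-bla reporter line; cells pre-incubated 4 h, compound in DMSO 18 h at 37 C; LiveBLAzer B/G FRET substrate 2 h RT; fluorescence intensity read-out.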

The target is the same in assay [20]. In words: qHTS assay to identify small molecule antagonists of the glucocorticoid receptor (GR) signaling pathway (AID 720692; active = well fitted inhibition curve with a large enough effect in the signal ratio in the repeat runs, not every such curve was filed as active; the % refers to the signal ratio). An outline of the steps:
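Read-out: beta-lactamase FRET substrate fluorescence, 2 h at room temperature, in HeLa cells stably carrying a GRE-driven bla reporter. Compounds were co-incubated with 5 nM dexamethasone agonist (final) for 18 h at 37 C.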

A number with no mark means an inactive call. Records with an inconclusive call do not appear. Active and inactive are the calls of the source. Unless noted, calls follow the shape of the dose curve; as a rule, active = well fitted curve in the direction sought with a large enough effect in the repeat runs; inconclusive = weak or mixed curves; inactive = no such curve, though single readings can be large; an effect the other way counts as inactive or inconclusive.

Glucocorticoid receptor (Homo sapiens), sequence (P04150 whole entry, looked up): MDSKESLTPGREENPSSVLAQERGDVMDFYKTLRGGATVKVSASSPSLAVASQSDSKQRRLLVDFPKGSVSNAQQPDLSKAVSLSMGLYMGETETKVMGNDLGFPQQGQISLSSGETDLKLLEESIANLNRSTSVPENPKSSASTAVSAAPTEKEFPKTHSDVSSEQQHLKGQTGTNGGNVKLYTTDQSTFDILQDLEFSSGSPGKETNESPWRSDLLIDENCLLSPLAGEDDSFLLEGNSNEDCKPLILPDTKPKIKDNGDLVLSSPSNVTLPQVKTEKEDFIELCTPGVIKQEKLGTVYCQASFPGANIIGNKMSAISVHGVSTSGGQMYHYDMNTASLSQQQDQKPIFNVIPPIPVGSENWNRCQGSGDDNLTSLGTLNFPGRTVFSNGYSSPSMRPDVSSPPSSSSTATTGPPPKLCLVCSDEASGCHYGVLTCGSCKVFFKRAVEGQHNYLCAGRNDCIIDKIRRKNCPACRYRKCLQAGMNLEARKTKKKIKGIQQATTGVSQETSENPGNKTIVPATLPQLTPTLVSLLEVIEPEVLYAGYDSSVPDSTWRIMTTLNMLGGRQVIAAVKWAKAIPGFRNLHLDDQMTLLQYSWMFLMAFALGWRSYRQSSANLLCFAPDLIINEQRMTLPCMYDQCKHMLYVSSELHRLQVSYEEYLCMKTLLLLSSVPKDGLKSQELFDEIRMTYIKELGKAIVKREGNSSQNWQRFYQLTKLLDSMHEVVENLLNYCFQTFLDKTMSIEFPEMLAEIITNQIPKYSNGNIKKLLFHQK

In the case of `CCOC(=O)c1ccccc1O`, the Potency result in [1], in assay [2], in assay [3], in assay [4], in assay [5] and in assay [6] was “inactive” each time. Further, the Potency result in assay [19] and in [20] was “inactive” each time. The molecule was called inactive in [7], in assay [8], in [9], in [10], in assay [11] and in [12]. Besides, the result in assay [13], in [14], in assay [15], in [16], in [17] and in assay [18] was inactive.
As to `CC(C)(C)c1ccc(OC(=O)c2ccccc2O)cc1`, the Potency entry in [1], in assay [3], in assay [4], in assay [5], in [19] and in [20] was “inactive” each time. In addition, the Potency in assay [2] was 21.7 µM (active); in assay [6], 24.3 µM (active). The result in assay [7], in assay [8], in assay [9], in assay [10], in [11] and in assay [12] was inactive. Further, the outcome in assay [13], in assay [14], in [15], in assay [16], in [17] and in [18] was inactive.
Consider `CCCCCCCCCC#N`, for which the Potency result in [1], in [2], in assay [3], in assay [4], in assay [5] and in assay [19] was “inactive” in each case. In assay [20], the Potency result is “inactive”. In addition, the call in assay [7], in assay [8], in [9], in assay [10], in [12] and in assay [13] was inactive. Also, the molecule was called inactive in [15], in [16], in assay [17] and in assay [18].
In the case of `NCCCN1CCN(CCCN)CC1`, the Potency entry in assay [1], in assay [2], in [3], in assay [4], in [5] and in [6] was “inactive” each time. For the same molecule, the Potency result in assay [19] and in [20] was “inactive” throughout. Moreover, the molecule was called inactive in [7], in [8], in assay [9], in assay [10], in [11] and in assay [12]. In addition, the molecule was classed as inactive in [13], in assay [14], in [15], in assay [16] and in [17].
As for `ICCc1ccccc1`, the Potency entry in assay [1], in [2], in assay [3], in assay [4] and in assay [5] was “inactive” in each case. Moreover, the molecule was called inactive in assay [7], in assay [8], in assay [9], in assay [10], in [11] and in assay [12]. The result in assay [13], in [14], in [15], in [16], in [17] and in assay [18] was inactive.
In the case of `C[C@@H]1CN(c2c(F)c(N)c3c(=O)c(C(=O)O)cn(C4CC4)c3c2F)C[C@H](C)N1`, the Potency entry in assay [1], in assay [2], in [3], in assay [4], in assay [5] and in assay [6] was “inactive” throughout. Besides, the Potency entry in assay [20] is “inactive”. Moreover, the result in assay [7], in [8], in [10], in [11], in [12] and in assay [13] was inactive. In addition, the call in assay [14], in [16] and in assay [17] was inactive.
Turning to `OCc1ccccc1O`, the Potency result in assay [1], in [2], in assay [3], in assay [4], in assay [5] and in assay [6] was “inactive” throughout. Also, the Potency entry in assay [19] and in [20] was “inactive” throughout. The outcome in assay [7], in assay [8], in [9], in [10], in assay [11] and in [13] was inactive. Further, the call in [14], in [15], in [16], in [17] and in assay [18] was inactive.
